# Source: PubChem BioAssay
# An excerpt weighted towards active compounds, which were near 1.8% of everything screened.
# BaF3 parental: parental Ba/F3 cell viability inhibition, counter-screen for JAK2V617F inhibitor project, murine pro-B, CellTiter-Glo luminescence; CellTiter-Glo ATP luminescence; inhibition, % at 5.6 µM; 220,000 tested, 1.1% active; AID 1486, 2009;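 active = inhibition above a per-campaign cutoff, the mean inhibition of all tested compounds plus 3 SD, cut at about 27% in these data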;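 also: 0% = DMSO wells and 100% = JAK Inhibitor I control wells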
# APP 5UTR inh: inhibitors of APP translation via 5'UTR reporter, primary screen, APP 5'UTR luciferase, SH-SY5Y cells | inhibition, % at 2 µM | 190,000 tested, 0.82% active | SH-SY5Y APP 5'UTR-luciferase reporter, luminescence;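 active = inhibition above a set limit, derived from the sample mean plus 3 SD, cut at about 45% in these data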
# Ba/F3 V617F tox: reduced viability of JAK2V617F-dependent Ba/F3 cells, primary screen, JAK2V617F inhibitor project, cell-based, Ba/F3 EpoR-JAK2V617F, luminescence | ATP luminescence | inhibition, % at 5.6 µM | 220,000 tested, 1.1% active | AID 1446, 2008;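 active = inhibition above the campaign mean plus 3 SD over all tested compounds, cut at about 24% in these data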;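 also: cytokine-independent growth of Ba/F3 cells driven by EpoR plus mutant JAK2; 0% = DMSO-treated cells and 100% = JAK inhibitor I control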
# KLF5 inh: KLF5 expression inhibitors, primary screen, DLD-1 cells, luminescence; 290,000 tested, 0.23% active; DLD-1 KLF5 promoter-luciferase reporter; AID 1700, 2009; inhibition, % at 5 µM;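 active = inhibition above a per-plate limit of that plate's mean compound inhibition plus 3 SD, cut at about 60% in these data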;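 also: 0% = DMSO wells and 100% = LY294002 at 200 µM; higher means less KLF5 promoter-driven luciferase light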
# IEC-6 tox: cytotoxicity in IEC-6 intestinal epithelial cells, primary screen, cytotoxicity control for KLF5 inhibitor project, cell-based, luminescence; IEC-6 cytotoxicity, luminescence viability; inhibition, % at 5 µM; 290,000 tested, 0.78% active; in the data active = inhibition above about 22%;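 also: 0% = plate median of test compound wells and 100% = cytotoxic reference compound wells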
# * hit, by the source's call; x = not tested or not shown.
SMILES,BaF3 parental,APP 5UTR inh,Ba/F3 V617F tox,KLF5 inh,IEC-6 tox
CNC(=O)COC(=O)c1ccccc1C(=O)c1ccc(Cl)c([N+](=O)[O-])c1,4,54*,4,-4,-2
Nc1ncc(Br)cc1S(=O)(=O)Nc1cc(C(F)(F)F)cc(C(F)(F)F)c1,x,x,x,-16,8
COc1cc(C2=NOC(C(=O)NCc3cccs3)C2)cc(OC)c1OC (stereo unspecified),77*,x,82*,42,21
CN(C(=O)COc1ncnc2sccc12)c1ccccc1,5,6,-2,-4,-3
Cc1cccc(C)c1Nc1nnc(SCc2cc([N+](=O)[O-])cc3c2OCOC3)s1,3,48*,-1,-31,0
NNC(=O)c1oc2ccccc2c1-n1cccc1,9,62*,6,-16,8
CCCN1CCC(=NNc2ccc(S(=O)(=O)N3CCOCC3)cc2[N+](=O)[O-])CC1,8,88*,2,-24,-1
CC(=O)NNC(=S)Nc1cc(S(=O)(=O)N(C)C)ccc1C,4,-28,3,-9,0
O=C1C=CC(=O)N1c1ccc(OC(F)F)cc1,0,56*,-1,2,-2
Cc1ccc2nc(C)c(C(=O)NN=C3CCCCCC3)n2c1,2,84*,-1,-9,9
C=CCOc1c(Br)cc(/C=N/Nc2ccc(C(=O)O)cc2)cc1OCC,6,-104,12,-8,39*
OC(CN1CCC(Cc2ccccc2)CC1)c1ccccc1 (stereo unspecified),x,x,x,-53,3
COC(=O)CCC(=O)NC(=S)Nc1sc(C)c(C)c1C(N)=O,71*,94*,75*,58,40*
O=C(N/N=C/c1ccc(O)c2ncccc12)c1cccc(Br)c1,52*,63*,92*,5,20
CCN(CC)CCCNC(=O)c1cc2c(-c3ccc(Cl)cc3)nn(C)c2s1,29*,-3,7,-14,14
COc1ccc(-c2oc3cccnc3c2C#CC2(O)CCCCC2)cc1,x,x,x,-35,5
CCN(CC)C1CCN(C(=O)c2ccc3nc(Cc4ccc(OC)cc4)oc3c2)C1 (stereo unspecified),x,x,x,-1,1
CCOc1ccc(-c2cc(CCCC(=O)Nc3cccc(OC)c3)no2)cc1,0,80*,-4,2,4
COc1ccc(Nc2nc3cc(C)ccc3cc2C#N)c(OC)c1,3,92*,-3,0,-3
COC(=O)c1cn(NC(=O)C2CCC(C)CC2)c(=O)c2ccccc12 (stereo unspecified),3,-15,4,24,6
CC1=CC(C)(C)Nc2ccc(OC(=O)c3cccnc3)cc21,90*,32,41*,-12,9
O=C(OCC(O)COc1ccccc1)c1ccc([N+](=O)[O-])cc1 (stereo unspecified),x,x,x,12,9
S=C(Nc1cccc(Cl)c1Cl)N1CCC2(CC1)OCCO2,30*,-10,3,1,5
CN(c1ccccc1)S(=O)(=O)c1ccc(NC(=O)c2ccccc2)cc1,1,-10,-5,8,2
COc1cccc(NC(=O)N2CCN(c3nnnn3-c3ccccc3)CC2)c1,-1,-2,0,-7,4
SMILES,BaF3 parental,APP 5UTR inh,Ba/F3 V617F tox,KLF5 inh,IEC-6 tox
CCOc1ccc(NC(=S)Nc2cccc3ccccc23)cc1,x,x,x,-111,10
CCn1cc(Cl)c(C(=O)Nc2cccc(CN3CCOCC3)c2)n1,x,x,x,-27,4
Cn1cnc([N+](=O)[O-])c1NC(C)(C)C,9,-1,2,-34,-1
Cc1c(C(=O)N/N=C/C(C)C)[nH]c2c([N+](=O)[O-])cccc12,3,92*,-2,2,7
CC1=CC(=O)C=C(C)C1=NOS(=O)(=O)c1ccccc1,48*,80*,76*,0,7
COc1ccc(/C=C(/C(=O)c2cccs2)N2C=CC=CC2=C(C#N)C#N)cc1,-1,82*,-3,-9,3
O=C(Nc1cccs1)Nc1c(F)c(F)c(F)c(F)c1F,52*,-19,43*,-2,4
CC(C)(C)C1CCC(OC(=O)C[N+]2(C)CCCCC2)CC1 (stereo unspecified),41*,8,32*,-15,-3
COc1ccc2[nH]cc(CCNC(=O)C3CCCO3)c2c1 (stereo unspecified),5,-2,2,-28,-2
O=C(O)c1ccc(NC(=O)c2ccccc2NC(=O)c2cccc(Br)c2)cc1,x,x,x,-6,-11
CC1CC(C)CN(C(=O)Cn2cc(C=O)c3ccccc32)C1 (stereo unspecified),1,11,5,-37,-3
CC1(C)C2CCC1(C)C(OC(=O)c1ccccc1C(=O)O)C2 (stereo unspecified),1,x,-4,-6,-2
Cc1cc[n+](C(C)C(=O)c2ccc(Cl)cc2)cc1 (stereo unspecified),x,x,x,-14,-3
CCn1c2c(c(=N)c3c1CCC3)CCCC2,50*,x,30*,-14,0
CCc1ccc2c(c1)C(O)(CC(=O)c1cccs1)C(=O)N2 (stereo unspecified),5,-15,-2,-20,-5
Cc1ccc2c(c1)N(CC(=O)NCc1ccco1)C(=O)C(C(C)C)O2 (stereo unspecified),-3,x,-2,-7,-6
Cc1oc(-c2ccccc2Cl)nc1CS(=O)CC(=O)NCCCN1CC(C)CC(C)C1 (stereo unspecified),x,x,x,-34,1
C=CCn1c(C)cc(C(=O)CN2NS(=O)(=O)c3ccccc3C2=O)c1C,17,85*,4,-88,-2
O=C(CCN1C(=O)COc2ccccc21)N1CCN(c2ccccn2)CC1,88*,18,3,-11,-1
CC(=O)N1CCC(C(=O)Nc2ccc(S(=O)(=O)N3CCCCC3)cc2)CC1,x,x,x,-45,5
CCOc1ccccc1C1C2=C(COC2=O)Nc2cc3c(cc21)OCO3 (stereo unspecified),74*,96*,83*,63*,91*
Cc1ccc(C(=O)COC(=O)c2ccc(O)cc2)cc1,5,-149,-1,-89,4
COc1cc(/C=C/c2nc3ccc([N+](=O)[O-])cc3s2)ccc1OCC(=O)O,4,x,-2,-8,-4
CN(CCCNC(=O)c1ccc(CS(=O)c2ccc(Br)cc2)o1)Cc1ccccc1 (stereo unspecified),x,x,x,-10,2
O=C(CCN1C(=O)c2ccccc2S1(=O)=O)Nc1ccccc1,62*,-7,48*,-11,-2
O=C(N/N=C/c1ccsc1)c1cc(-c2ccncc2)nc2ccccc12,1,60*,2,-6,8
C[n+]1c2n(c3ccccc31)N=C(c1ccc(Br)cc1)CS2,71*,-16,66*,6,1
COc1ccc(-c2cc3nc(C)cc(-c4ccc(OC)cc4)n3n2)cc1,x,x,x,-3,2
Cc1cc(N(C(=O)c2ccco2)C(C(=O)NC2CCCCC2)c2ccccc2)ccc1-n1cnnn1 (stereo unspecified),51*,-9,-3,1,-6
O=C(O)CSc1nnc(-c2ccc(Cl)cc2Cl)n1Cc1ccccc1,x,x,x,-5,-3
